The source of these data is PubChem BioAssay (NCATS).

A short description of assay [1]: qHTS of pediatric cancer cell lines to identify multiple opportunities for drug repurposing: Primary screen for BT-37 cells (AID 1347094). Also: potency is read from the fitted curve at half-maximal effect.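 As to activity change, negative = cytotoxic: series mostly up to about 57 µM; plate controls were DMSO for no effect and bortezomib for full effect.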 The method, boiled down:
(§1)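 CRCs from 8- or 11-point titrations (lowest final 0.59 nM NPC, 0.78 nM MIPE). Cell viability: CellTiter-Glo after 48 h incubation, 15 min room-temperature development, luminescence imaging.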

Assay [2] can be described thus: qHTS of pediatric cancer cell lines to identify multiple opportunities for drug repurposing: Primary screen for NB-EBc1 cells (AID 1347095). Also: potency is read from the fitted curve at half-maximal effect.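 As to activity change, negative = cytotoxic: plate controls were DMSO neutral control for no effect and bortezomib for full effect.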 The method, boiled down:
as §1

The nature of assay [3]: qHTS of pediatric cancer cell lines to identify multiple opportunities for drug repurposing: Primary screen for NB1643 cells (AID 1347099).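 Also: plate controls were DMSO neutral control for no effect and bortezomib positive control for full effect; nearly all actives have a fitted effect of over 50% in size.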 A digest of the protocol: as §1
(In qHTS, concentration-response curves come from the screen itself.)

The nature of assay [4]: qHTS of pediatric cancer cell lines to identify multiple opportunities for drug repurposing: Primary screen for LAN-5 cells (AID 1347100). Also: potency is read from the fitted curve at half-maximal effect.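 As to activity change, negative = cytotoxic: plate controls were DMSO neutral control for no effect and bortezomib positive control for full effect.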 A digest of the protocol: (§2)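 Cells (500-1,000/well) in growth media were settled 5 h at 37 degrees C, then given compounds for 48 h. Viability was read as CellTiter-Glo luminescence. Primary runs used MIPE at 11 points (0.78 nM-46 µM) and NPC at 8 points (0.59 nM-46 µM); follow-ups used 11 points.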

Assay [5] in a line: qHTS of pediatric cancer cell lines to identify multiple opportunities for drug repurposing: Primary screen for BT-12 cells (AID 1347101). Also: nearly all actives have a fitted effect of over 25% in size. Also: potency is read from the fitted curve at half-maximal effect.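 As to activity change, negative = cytotoxic: plate controls were DMSO for no effect and bortezomib positive control for full effect.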 The method, boiled down:
(§3)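 Cells (500-1,000/well) rested 5 h, then received compounds for 48 h; metabolically active cells were measured by CellTiter-Glo luminescence. Final concentrations spanned up to 46 µM (MIPE, 11-point) or 0.59 nM-46 µM (NPC, 8-point) in primary screens, 11-point in follow-ups.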

A short description of assay [6]: qHTS of pediatric cancer cell lines to identify multiple opportunities for drug repurposing: Primary screen for Rh18 cells (AID 1347102). Also: % is scaled to controls: 0 for no effect and ±100 for the full control effect; nearly all actives have a fitted effect of over 65% in size. A digest of the protocol: as §2
Assay [7] is described as follows: qHTS of pediatric cancer cell lines to identify multiple opportunities for drug repurposing: Primary screen for OHS-50 cells (AID 1347103). Also: nearly all actives have a fitted effect of over 40% in size. Also: potency is read from the fitted curve at half-maximal effect.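 As to activity change, negative = cytotoxic: plate controls were DMSO neutral control for no effect and bortezomib positive control for full effect.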 The method, boiled down:
as §3

Assay [8] is described as follows: qHTS of pediatric cancer cell lines to identify multiple opportunities for drug repurposing: Primary screen for RD cells (AID 1347104). Also: nearly all actives have a fitted effect of over 55% in size. Also: potency is read from the fitted curve at half-maximal effect.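 As to activity change, negative = cytotoxic: plate controls were DMSO for no effect and bortezomib for full effect.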 The method, boiled down:
as §1

Assay [9] is described as follows: qHTS of pediatric cancer cell lines to identify multiple opportunities for drug repurposing: Primary screen for MG 63 (6-TG R) cells (AID 1347105). Also: % is scaled to controls: 0 for no effect and ±100 for the full control effect; nearly all actives have a fitted effect of over 50% in size. The method, boiled down:
as §1

A short description of assay [10]: qHTS of pediatric cancer cell lines to identify multiple opportunities for drug repurposing: Primary screen for control Hh wild type fibroblast cells (AID 1347106).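 Also: series mostly up to about 46 µM; % is scaled to controls: 0 for no effect and ±100 for the full control effect; a drop in luminescence marks cytotoxicity and a rise apparent proliferation; nearly all actives have a fitted effect of over 55% in size.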 The method, boiled down:
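Viability after 48 h compound treatment at 37C, 500-1,000 cells/well, read as ATP luminescence with CellTiter-Glo. Primary screens used 11-point (MIPE, 0.78 nM-46 µM) or 8-point (NPC, 0.59 nM-46 µM) final concentrations; follow-up screens used 11-point dilutions.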

The nature of assay [11]: qHTS of pediatric cancer cell lines to identify multiple opportunities for drug repurposing: Primary screen for Rh30 cells (AID 1347107). Also: series mostly up to about 46 µM; % is scaled to controls: 0 for no effect and ±100 for the full control effect; nearly all actives have a fitted effect of over 75% in size. A digest of the protocol:
as §2

A short description of assay [12]: qHTS of pediatric cancer cell lines to identify multiple opportunities for drug repurposing: Primary screen for Rh41 cells (AID 1347108). Also: nearly all actives have a fitted effect of over 70% in size. Also: potency is read from the fitted curve at half-maximal effect.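 As to activity change, negative = cytotoxic: series mostly up to about 46 µM; luminescence drop marks cytotoxic hits.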 A digest of the protocol:
as §1

A short description of assay [13]: qHTS of pediatric cancer cell lines to identify multiple opportunities for drug repurposing: Primary screen for SK-N-SH cells (AID 1347098). Also: nearly all actives have a fitted effect of over 65% in size. Also: potency is read from the fitted curve at half-maximal effect.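 As to activity change, negative = cytotoxic: DMSO served as neutral control and bortezomib at 2.3 µM as positive control; % is scaled to controls: 0 for no effect and ±100 for the full control effect.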 A digest of the protocol: as §3
Assay [14] is described as follows: qHTS of pediatric cancer cell lines to identify multiple opportunities for drug repurposing: Primary screen for Saos-2 cells (AID 1347097). Also: nearly all actives have a fitted effect of over 40% in size. Also: potency is read from the fitted curve at half-maximal effect. As to activity change, negative = cytotoxic: % is scaled to controls: 0 for no effect and ±100 for the full control effect. A digest of the protocol:
as §1

A short description of assay [15]: qHTS of pediatric cancer cell lines to identify multiple opportunities for drug repurposing: Confirmatory screen for A673 cells (AID 1347110).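 Also: potency is read from the fitted curve at half-maximal effect; cells exposed to compound for 48 h before the viability read; nearly all actives have a fitted effect of over 65% in size.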 A digest of the protocol: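 A673 cells seeded at 500-1,000 cells/well, rested 5 h, then dosed; primary MIPE 11-point (0.78 nM to 46 µM), NPC (0.59 nM to 46 µM); confirmatory 11-point. CellTiter-Glo luminescence after 48 h.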

The nature of assay [16]: qHTS of pediatric cancer cell lines to identify multiple opportunities for drug repurposing: Confirmatory screen for SK-N-MC cells (AID 1347111).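 Also: potency is read from the fitted curve at half-maximal effect; cells exposed to compound for 48 h before the readout; nearly all actives have a fitted effect of over 70% in size.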 A digest of the protocol: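 Metabolically active cells were quantified by ATP-dependent luminescence (CellTiter-Glo, 15 min at room temperature) following 48 h treatment. Cells had been plated at 500-1,000 per well and settled for 5 h beforehand.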

A short description of assay [17]: qHTS of pediatric cancer cell lines to identify multiple opportunities for drug repurposing: Confirmatory screen for BT-12 cells (AID 1347112). Also: potency is read from the fitted curve at half-maximal effect; nearly all actives have a fitted effect of over 55% in size. A digest of the protocol: as §2
A short description of assay [18]: qHTS of pediatric cancer cell lines to identify multiple opportunities for drug repurposing: Confirmatory screen for LAN-5 cells (AID 1347113). Also: potency is read from the fitted curve at half-maximal effect; nearly all actives have a fitted effect of over 65% in size. The method, boiled down: as §2
The nature of assay [19]: qHTS of pediatric cancer cell lines to identify multiple opportunities for drug repurposing: Primary screen for U-2 OS cells (AID 1347096).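 Also: plate controls were DMSO wells for no effect and bortezomib positive control wells for full effect; nearly all actives have a fitted effect of over 50% in size.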 A digest of the protocol: as §2

The structures appear in SMILES notation. Values joined by “and” are separate entries in the source; they are usually repeats but may differ in a detail not shown here. Identical values can stand only once. Inconclusive results are not listed. Unmarked numbers belong to inactive results. Active and inactive are the calls of the source. Calls follow the shape of the dose curve; as a rule, active = well fitted curve in the direction sought with a large enough effect; inconclusive = small, poorly fitted or top-dose-only effect, or another doubt; inactive = no such curve, though single readings can be large; an effect the other way counts as inactive or inconclusive.

For the compound `NCC(CC(=O)O)c1ccc(Cl)cc1` (stereo not given), the activity change, negative = cytotoxic in assay [1] is -2.84% [at 0.745 µM]; in assay [2], -3.28% [at 0.597 µM]; in [3], -5.29% [at 0.597 µM]; in [4] it was -9.23% [at 0.597 µM]; in assay [5] it was 1.13% [at 0.745 µM]; in assay [6] it was -2.74% [at 0.597 µM]. Further, the activity change, negative = cytotoxic in assay [7] was -11.1% [at 0.73 µM]; in [8], 1.05% [at 0.597 µM]; in assay [9], -15.2% [at 0.597 µM]; in assay [10], 6.77% [at 0.597 µM]; in assay [11] it was -0.257% [at 0.597 µM]; in [12], 9.97% [at 0.597 µM].

As to `O=C(O)c1ccc2[nH]cc(CCCCN3CC=C(c4ccccc4)CC3)c2c1`, the Potency entry in assay [1], in assay [13], in [3], in assay [4], in assay [5] and in [6] was “inactive” in each case. Further, the Potency result in [8], in assay [9], in [10], in assay [11] and in [12] was “inactive” in each case.

`C=C(C)[C@H]1Cc2c(ccc3c2O[C@@H]2COc4cc(OC)c(OC)cc4[C@@H]2C3=O)O1`: the Potency in assay [1] was 777 nM (active) and 2.17 µM (active); in assay [2], 3.35 µM (active) and 2.64 µM (active); in assay [14], 944 nM (active); in assay [4], 1.68 µM (active) and 526 nM (active); in [5], 87.1 nM (active) and 122 nM (active); in [7], 138 nM (active) and 243 nM (active). Also, the Potency was 1.06 µM (active) in assay [12]; 3.69 µM (active) in assay [15]; 1.65 µM (active) in assay [16]; 2.61 µM (active) in [17]; 1.17 µM (active) in [18]. Besides, the Potency entry in [10] and in assay [11] was “inactive” each time.

Consider `CCCN1CCC[C@@H]2Cc3nc(N)ncc3C[C@H]21`, for which the Potency entry in assay [1], in assay [2], in [13], in assay [3], in assay [4] and in [5] was “inactive” each time. Also, the Potency result in assay [6], in assay [7], in assay [8], in assay [10], in assay [11] and in assay [12] was “inactive” each time.

Regarding `CNC(=O)N1N=C(c2ccc(N)cc2)c2cc3c(cc2CC1C)OCO3` (stereo not given), the Potency entry in assay [19], in assay [10] and in assay [11] was “inactive” in each case. In addition, the results for the Potency in assay [4] and in assay [7] were 5.9 µM (active) and 3.85 µM (active), respectively.

Regarding `COC1(CS(=O)c2ccccc2)CCN(CCc2c[nH]c3ccc(F)cc23)CC1` (stereo not given), the Potency entry in [2], in assay [19], in [14], in assay [3], in [4] and in assay [5] was “inactive” in each case. In addition, the Potency entry in assay [6], in assay [8], in assay [10] and in assay [11] was “inactive” in each case.

Consider `Cc1cc(SCc2sc(-c3ccc(C(F)(F)F)c(F)c3)nc2C)ccc1OCC(=O)O`, for which the Potency result in assay [3], in [4], in assay [5], in assay [6], in assay [8] and in assay [9] was “inactive” in each case. For the same compound, the Potency result in assay [10], in assay [11] and in assay [12] was “inactive” in each case.

Consider `CC(C)(C)CC(C)(C)c1ccc(O)cc1`, for which the Potency is 30.6 µM (active) in assay [2]; 30.6 µM (active) and 21.1 µM (active) in assay [14]; 25 µM (active) in assay [13]; 25.2 µM (active) and 15.5 µM (active) in [7]. The Potency result in assay [3], in [6], in [8], in assay [10], in assay [11] and in [12] was “inactive” each time.

In the case of `C[C@]12C/C(=C/O)C(=O)C[C@@H]1CC[C@@H]1[C@@H]2CC[C@@]2(C)[C@H]1CC[C@]2(C)O`, the Potency entry in assay [19], in assay [6], in [8], in [9], in assay [10] and in assay [11] was “inactive” throughout. In [12], the Potency result was “inactive”.

As for `O=c1[nH]c2ccccc2n1C1CCN(CCCC(c2ccc(F)cc2)c2ccc(F)cc2)CC1`, the Potency entry in assay [19], in assay [10] and in assay [11] was “inactive” throughout. For the same compound, the Potency in assay [13] is 27.3 µM (active); in assay [5], 15.5 µM (active); in [7] it was 17.4 µM (active).

Take `CC1=C2C[C@@H]3[C@@H](CC=C4C[C@@H](O)CC[C@@]43C)[C@@H]2CC[C@]12O[C@H]1C[C@H](C)CN[C@H]1[C@H]2C`: the Potency result in [1], in [19], in [14], in [3], in assay [4] and in assay [6] was “inactive” in each case. Further, the Potency entry in [8], in assay [9] and in [10] was “inactive” throughout. Further, the Potency is 6.07 µM (active) in [13] and 30.6 µM (active) in assay [7].

Turning to `Clc1ccc(CCC(Cn2ccnc2)Sc2c(Cl)cccc2Cl)cc1` (stereo not given), the Potency in assay [2] was 21.1 µM (active); in assay [4], 20.9 µM (active); in assay [7], 27.6 µM (active); in assay [8], 37.2 µM (active). Further, the Potency result in assay [6], in assay [9], in assay [10], in assay [11] and in [12] was “inactive” throughout.
